According to PubChem BioAssay:
Active and inactive are the calls of the source.

Assays:
[1] = tested on: Human papillomavirus type 1a protein E7 (residues 44-93); assay: small molecules binding HPV E7 44-93 – biochemical, small-molecule microarray, residues 44-93, 635 nm fluorescence, primary screen (AID 1108); conditions: fluorescence 635 nm, higher = more signal;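 note: E7 fragment applied at 1 µg/mL in TBST for 1 h at 4 C; score combines spot fluorescence with its signal to noise ratio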
[2] = hepatitis C replication reporter changes, two-sided – Huh7 cells, luciferase reporter, HCV replication inhibitor project, primary screen (AID 1109); conditions: Huh7 HCV replicon luciferase reporter, 48 h; higher = more signal;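 note: huh7 hepatoma cells harbouring a luciferase neomycin HCV replicon reporter; luciferase luminescence as measure of HCV replicon replication; test concentration not given here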
[3] = molecular target: Left-right determination factor 2 (Homo sapiens) (UniProt O00292); assay: small molecules binding LEFTY2 protein – biochemical, small-molecule microarray, 635 nm fluorescence scan, primary screen (AID 1110); conditions: higher = more signal
[4] = molecular target: Calmodulin-1 (Homo sapiens) (UniProt P0DP23); assay: small molecules binding calmodulin-1 with EGTA – biochemical, small-molecule microarray, Cy5-labelled CALM1, profiling panel (AID 1111); conditions: Cy5-CALM1 binding fluorescence, higher = more signal;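 note: labelled calmodulin applied in Tris saline Tween buffer holding calcium plus EGTA and DTT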
[5] = molecular target: Calmodulin-1 (Homo sapiens) (UniProt P0DP23); assay: small molecules binding Ca-loaded calmodulin-1 – biochemical, small-molecule microarray, Cy5-labelled CALM1, plus calcium, artefact control for SMM control-protein annotation, profiling panel (AID 1112); conditions: Cy5-CALM1 binding fluorescence, higher = more signal;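 note: score merges spot fluorescence with signal to noise from triplicate slides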
[6] = probe aWnt5a binding to arrayed compounds – biochemical, biotinylated probe, 635/667 nm fluorescence, primary screen (AID 1113); conditions: small-molecule microarray, higher = more signal;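 note: score merges 667 nm fluorescence intensity with signal-to-noise per printed feature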
[7] = probe aShh binding to arrayed compounds – biochemical, biotinylated probe, 635/667 nm fluorescence, primary screen (AID 1114); conditions: small-molecule microarray, higher = more signal;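 note: probe is biotin-labelled aShh protein from a stem cell growth factor screen; measures binding of labelled protein to compounds printed on the slide; score merges feature fluorescence at 667 nm with signal-to-noise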
[8] = probe aNog binding to arrayed compounds – biochemical, biotinylated probe, 635/667 nm fluorescence, primary screen (AID 1115); conditions: small-molecule microarray, higher = more signal;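 note: probe is biotinylated aNog protein used at 0.15 µg/mL for 1 h at 4 C; z-score combines 667 nm fluorescence of each spot with its signal to noise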
[9] = molecular target: Torsin-1A-interacting protein 1 (Homo sapiens) (UniProt Q5JTV8); assay: compound microarray binding of lysate hLAP1 – cell lysate, small-molecule microarray, COS7 lysate, 635/667 nm fluorescence, primary screen (AID 1116); conditions: 635 nm fluorescence, higher = more signal
[10] = molecular target: Alpha-bungarotoxin (Bungarus multicinctus) (UniProt P60615); assay: compounds binding labelled alpha-BTX control protein – biochemical, small-molecule microarray, Alexa647 label, 635/667 nm fluorescence, artefact control for SMM control protein annotation, profiling panel (AID 1117); conditions: alpha-BTX-A647 binding fluorescence, higher = more signal
Albumin (Bos taurus) = Albumin (Bos taurus) (UniProt P02769); assay: compounds binding labelled BSA control protein – biochemical, small-molecule microarray, Alexa647 label, 635/667 nm fluorescence, artefact control for SMM control protein annotation, profiling panel (AID 1118); conditions: BSA-A647 binding, fluorescence 635 nm, higher = more signal;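 note: score merges 667 nm emission intensity and signal-to-noise per printed compound spot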
[11] = probe aXIP binding to arrayed compounds – biochemical, NeuroSMM set, 635/667 nm fluorescence, primary screen (AID 1119); conditions: small-molecule microarray, higher = more signal, called active from +8 up or from −8 down;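 note: probe is the protein aXip251-270 applied at 1 µg/mL to compound-printed slides; binding of probe to printed compounds measured as 667 nm fluorescence plus signal to noise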
[12] = probe aNOTCH3 binding on compound microarray – biochemical, small-molecule microarray, 635/667 nm fluorescence, primary screen (AID 1120); conditions: higher = more signal;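 note: probe is a biotin-tagged antibody raised against NOTCH3 rather than NOTCH3 protein; score merges spot fluorescence near 667 nm with spot signal to noise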
[13] = probe aNOTCH2 binding on compound microarray – biochemical, small-molecule microarray, 635/667 nm fluorescence, primary screen (AID 1121); conditions: higher = more signal;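 note: score merges feature fluorescence read at 667 nm with its signal to noise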
[14] = molecular target: Carbonic anhydrase 2 (Homo sapiens) (UniProt P00918); assay: compounds binding carbonic anhydrase 2 – biochemical, small-molecule microarray, Alexa647-labelled CAII, profiling panel (AID 1122); conditions: CAII-A647 binding fluorescence, higher = more signal
[15] = COS7 lysate on small-molecule microarray, probe aHis, 635 nm (AID 1123); conditions: COS7 cell lysate, fluorescence, higher = more signal;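 note: z-score combines 667nm fluorescence intensity with signal-to-noise per printed compound spot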
[16] = probe aLAP1 signal on lysate-treated microarray – cell lysate, small-molecule microarray, COS7 lysate, primary screen (AID 1124); conditions: probe aLAP1, fluorescence, higher = more signal;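 note: lysate comes from COS7 cells expressing LAP1 and is applied at 0.3 µg/mL; score merges spot fluorescence near 667 nm with signal-to-noise over triplicate slides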
Sam68 (KHDRBS1) = assay: compounds binding KHDRBS1 protein – biochemical, small-molecule microarray, 635 nm fluorescence, primary screen (AID 1125); conditions: higher = more signal;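 note: score merges 667 nm channel intensity with signal to noise over triplicate slides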
[17] = tested on: Chordin-like protein 2 (CHRDL2); assay: compounds binding chordin-like 2 – biochemical, small-molecule microarray, 635 nm fluorescence, primary screen (AID 1126); conditions: fluorescence 635 nm, higher = more signal;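 note: printed compound slides probed with Chrdl2 protein at 4 µg/mL for 1 h at 4 C; score merges 667 nm emission intensity with signal to noise over three replicate slides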
[18] = molecular target: Concanavalin-A (Canavalia ensiformis) (UniProt P02866); assay: compounds binding concanavalin A lectin – biochemical, small-molecule microarray, Alexa647 label, 635 nm, artefact control for SMM control protein annotation, primary screen (AID 1127); conditions: ConA-A647 binding fluorescence, higher = more signal;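 note: z combines 667 nm emission intensity with signal-to-noise across three replicate slides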
Concanavalin-A (Canavalia ensiformis), sequence (P02866 whole entry, looked up): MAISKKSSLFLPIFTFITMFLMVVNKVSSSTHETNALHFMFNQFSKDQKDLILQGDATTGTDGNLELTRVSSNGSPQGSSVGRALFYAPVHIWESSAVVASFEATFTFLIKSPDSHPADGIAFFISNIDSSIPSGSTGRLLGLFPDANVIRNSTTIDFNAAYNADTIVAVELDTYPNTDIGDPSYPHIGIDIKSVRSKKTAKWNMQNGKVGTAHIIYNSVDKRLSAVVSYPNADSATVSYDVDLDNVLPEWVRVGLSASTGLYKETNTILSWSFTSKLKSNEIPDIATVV

Left-right determination factor 2 (Homo sapiens), sequence (O00292 whole entry, looked up): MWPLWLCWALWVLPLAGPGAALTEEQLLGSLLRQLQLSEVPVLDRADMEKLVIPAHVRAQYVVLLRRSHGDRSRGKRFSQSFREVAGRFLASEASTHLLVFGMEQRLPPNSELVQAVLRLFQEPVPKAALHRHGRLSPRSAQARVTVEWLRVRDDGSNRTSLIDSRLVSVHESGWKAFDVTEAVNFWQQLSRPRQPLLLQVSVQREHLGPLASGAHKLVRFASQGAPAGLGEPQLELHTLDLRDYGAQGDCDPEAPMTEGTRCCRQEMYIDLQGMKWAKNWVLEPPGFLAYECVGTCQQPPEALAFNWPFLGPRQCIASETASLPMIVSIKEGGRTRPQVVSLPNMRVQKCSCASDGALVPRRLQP
Torsin-1A-interacting protein 1 (Homo sapiens), sequence (Q5JTV8 whole entry, looked up): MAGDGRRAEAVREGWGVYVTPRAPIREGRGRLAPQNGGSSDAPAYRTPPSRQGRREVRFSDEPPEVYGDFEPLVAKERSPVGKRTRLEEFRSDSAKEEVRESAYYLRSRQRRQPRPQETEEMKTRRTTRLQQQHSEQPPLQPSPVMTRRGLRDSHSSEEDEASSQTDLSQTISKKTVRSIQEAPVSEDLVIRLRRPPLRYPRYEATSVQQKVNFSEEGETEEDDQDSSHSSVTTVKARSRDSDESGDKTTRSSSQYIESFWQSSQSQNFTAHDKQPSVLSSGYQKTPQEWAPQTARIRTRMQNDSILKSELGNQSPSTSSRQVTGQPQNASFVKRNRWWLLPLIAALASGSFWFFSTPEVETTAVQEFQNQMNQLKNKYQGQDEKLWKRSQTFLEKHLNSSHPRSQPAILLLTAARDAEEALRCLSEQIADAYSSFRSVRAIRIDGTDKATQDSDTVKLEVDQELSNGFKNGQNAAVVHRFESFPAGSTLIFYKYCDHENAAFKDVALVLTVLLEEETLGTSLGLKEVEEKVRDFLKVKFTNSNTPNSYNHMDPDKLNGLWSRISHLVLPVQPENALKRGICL
Albumin (Bos taurus), sequence (P02769 whole entry, looked up): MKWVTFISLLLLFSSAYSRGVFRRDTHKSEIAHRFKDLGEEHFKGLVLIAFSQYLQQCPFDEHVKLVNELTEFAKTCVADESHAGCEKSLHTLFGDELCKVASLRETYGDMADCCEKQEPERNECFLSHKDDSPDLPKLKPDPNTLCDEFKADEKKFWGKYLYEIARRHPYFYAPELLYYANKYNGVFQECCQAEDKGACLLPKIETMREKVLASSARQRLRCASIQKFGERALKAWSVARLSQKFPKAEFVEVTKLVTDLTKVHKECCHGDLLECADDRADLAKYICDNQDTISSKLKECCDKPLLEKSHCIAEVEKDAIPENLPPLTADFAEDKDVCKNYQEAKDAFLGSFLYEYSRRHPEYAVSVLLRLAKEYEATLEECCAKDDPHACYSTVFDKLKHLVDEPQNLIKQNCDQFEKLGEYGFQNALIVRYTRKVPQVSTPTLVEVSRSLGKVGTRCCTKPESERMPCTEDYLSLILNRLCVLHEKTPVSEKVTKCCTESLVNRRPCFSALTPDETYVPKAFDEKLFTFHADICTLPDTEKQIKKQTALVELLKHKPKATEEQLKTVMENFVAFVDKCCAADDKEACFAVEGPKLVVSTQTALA
Alpha-bungarotoxin (Bungarus multicinctus), sequence (P60615 whole entry, looked up): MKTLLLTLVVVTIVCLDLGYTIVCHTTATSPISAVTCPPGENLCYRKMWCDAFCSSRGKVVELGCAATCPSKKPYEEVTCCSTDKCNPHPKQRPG

SMILES	composite z-score [1]	z-score [2]	composite z-score [3]	composite z-score [4]	composite z-score [5]	composite z-score [6]	composite z-score [7]	composite z-score [8]	composite z-score [9]	composite z-score [10]	composite z-score (Albumin (Bos taurus))	composite Z-score [11]	composite z-score [12]	composite z-score [13]	composite z-score [14]	composite z-score [15]	composite z-score [16]	composite z-score (Sam68 (KHDRBS1))	composite z-score [17]	composite z-score [18]
CC(C)CON=C1C[C@@H](O)[C@@H](O)[C@@H]2[C@@H]3C(=O)N(Cc4ccccc4)C(=O)[C@@H]3CC[C@H]12	-0.106	-1.14	0.623	-0.144	-0.414	-0.0107	-0.324	-0.169	0.163	0.506	0.428	-0.288 (inactive)	-0.0679	-0.122	0.0889	0.211	-0.366	0.51	0.447	0.321
CCOC(=O)[C@H](Cc1ccccc1)NC(=O)CCC1CC(OC(=O)NCCc2ccc(F)cc2)CC2(CCCC(COC(=O)NCCC(C)C)O2)O1 (stereo not given in full)	1.4	-0.833	0.676	-0.0594	-0.478	-0.164	-0.253	-0.0524	0.523	0.633	0.508	1.05 (inactive)	0.0939	-0.114	0.28	1.17	-0.0236	1.31	0.0858	0.831
CON=C(C)CCN1CCCc2nc(C)c(C)cc21	0.365	0.115	0.685	-0.209	-1.02	-0.0405	0.151	0.177	0.501	0.0599	-0.353	0.599 (inactive)	0.0496	-0.0769	0.438	1.42	0.234	1.1	0.637	0.374
CO[C@H]1COC(=O)CCC[C@H](C)[C@H](OC)COC(=O)CC=C[C@@H]1C	-1.46	-1.34	0.804	-0.294	-1.2	-0.156	-0.138	-0.258	0.307	-0.0936	-0.235	-0.348 (inactive)	-0.189	-0.118	-0.515	-1.17	-0.219	-0.219	1.15	-0.362
COC(=O)[C@H](C)NC(=O)CCC1CC(OC(=O)NCc2ccc3c(c2)OCO3)CC2(CCCC(COC(=O)NCCCN3CCCC3=O)O2)O1 (stereo not given in full)	1.32	-1.87	0.849	0.924	-0.151	-0.0644	-0.186	0.0215	0.286	0.88	0.328	0.3 (inactive)	0.186	-0.293	0.167	0.639	0.261	1.26	0.826	0.872
COc1ccc(COC(=O)NN=C2C[C@@H](O)[C@@H](O)[C@@H]3[C@@H]4C(=O)N([C@@H](C)c5ccccc5)C(=O)[C@@H]4CC[C@H]23)cc1	-1.05	-1.66	-0.291	-0.0436	0.073	-0.0405	0.0121	0.314	-0.484	0.471	0.434	-0.259 (inactive)	0.24	0.867	-0.277	0.232	-0.266	-0.638	-0.217	0.0744
CCOC(=O)[C@H](Cc1ccccc1)NC(=O)CCC1CC(OC(=O)NCc2ccc3c(c2)OCO3)CC2(CCCC(COC(=O)NCCOc3ccccc3)O2)O1 (stereo not given in full)	1.24	-0.682	0.753	0.505	-0.166	-0.15	-0.223	-0.0047	0.301	0.495	-0.245	-0.344 (inactive)	0.0636	-0.034	0.109	1.52	-0.252	1.29	0.58	1.13
COC(=O)C(C(=O)OC)C1CCCC(=O)C1 (stereo not given)	0.549	0.593	0.576	-0.385	-0.645	-0.104	-0.107	-0.0446	0.526	0.0087	-0.0912	0.499 (inactive)	-0.0391	-0.0694	0.381	0.214	-0.205	-0.0924	0.414	0.468
CCOC(=O)[C@H](CC(C)C)NC(=O)CCC1CC(OC(=O)NCc2ccc3c(c2)OCO3)CC2(CCCC(COC(=O)NCCOC)O2)O1 (stereo not given in full)	0.522	-0.322	0.249	0.221	-0.491	-0.0792	-0.2	-0.0615	0.956	1.05	-0.398	-0.0756 (inactive)	0.0208	-0.166	0.152	0.57	0.0898	0.911	0.293	0.858
C=CCOCC1CN2[C@@H](CC[C@@H](C)[C@@H]2c2ccc(Br)cc2)C(=O)O1 (stereo not given in full)	0.157	-0.121	0.0328	-0.457	-0.78	-0.219	-0.154	-0.196	0.0323	0.101	-0.509	0.419 (inactive)	-0.0932	-0.189	-0.401	-0.329	0.975	-0.85	0.562	-0.172
CON=C1c2cc(OC)ccc2O[C@H](c2cccc(OC)c2)[C@H]1O	0.365	7.91	0.601	-0.332	-0.729	-0.0165	0.172	-0.0211	0.646	-0.0531	-0.181	0.133 (inactive)	0.123	0.0267	0.11	0.275	0.332	0.415	0.707	0.267
